Measurements taken from PubChem BioAssay AID1159580 (chemical genetic matrix, 2015).
The whole screen tested about 5,500 compounds, of which about 2,000 (36%) were called active. Another 18% or so got no clear call; they are omitted. Rule as the data show it: active = normalized growth mostly below about 0.91 (no sharp cut-off); inconclusive = no clear call, values can overlap the other calls; inactive = mostly above about 0.92. Some of the results follow.

Assay: chemical genetic growth profiling, strain panel (AID 1159580);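 also: tested at 20 µM; growth read once vehicle control cultures reached saturation at 30 °C; 1 = growth at the plate median or of vehicle wells; lower values mean less growth of the strain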
Details: S. cerevisiae deletion strains, growth OD
[1] = locus YAL040C, strain CLN3, active compounds read low
[2] = locus YCL061C, strain MRC1 (second series), active compounds read low
[3] = locus YDR363W, strain ESC2, active compounds read low
[4] = locus YER002W, strain NOP16, active compounds read low
[5] = locus YMR263W, strain SAP30, active compounds read low
[6] = locus YMR307W, strain GAS1, active compounds read low
[7] = locus YNL175C, strain NOP13, active compounds read low
[8] = locus YNL197C, strain WHI3, active compounds read low
[9] = locus YNL224C, strain SQS1, active compounds read low
[10] = locus YOR083W, strain WHI5 (second series), active compounds read low

Measured: normalized growth

C[N+]1(C)C2CC(OC(=O)C(CO)c3ccccc3)CC1C1OC12 (configuration not stated)
inactive: locus YAL013W, strain DEP1, active compounds read low 1.03 | [1] 0.975 | [2] 0.995 | [3] 0.985 | [4] 0.997 | locus YGR229C, strain SMI1, active compounds read low 1.05 | [5] 1 | [6] 1.01 | locus YNL128W, strain TEP1, active compounds read low 0.992 | [7] 0.973 | [8] 0.982 | [9] 0.988 | locus YNL322C, strain KRE1, active compounds read low 1 | [10] 0.978 | locus YPL055C, strain LGE1, active compounds read low 1.02 | locus YPL241C, strain CIN2, active compounds read low 0.993

C[N+]1(C)C2CC(OC(=O)[C@H](CO)c3ccccc3)CC1C1OC12 (some centres not stated)
inactive: [1] 0.999 | [2] 1 | [3] 0.998 | [4] 0.981 | [5] 0.998 | [6] 0.946 | locus YNL153C, strain GIM3, active compounds read low 0.99 | [7] 0.996 | [8] 0.988 | [9] 0.994 | [10] 0.991
